Results as given in PubChem BioAssay (NCATS).
Results filed as inconclusive are left out. Activity calls are given as the source filed them. Calls follow the shape of the dose curve; as a rule, active = well fitted inhibition curve with a large enough effect; inconclusive = small, poorly fitted or top-dose-only effect; inactive = flat fitted curve, though single readings scatter.

Columns and labels:
Experiment in all cases: qHTS profiling for inhibitors of Plasmodium falciparum proliferation (AID 504749); also: nearly all actives have a fitted effect of over 60% in size
Settings in all cases: P. falciparum in erythrocytes, SYBR Green DNA, 72 h; series mostly up to 12.8 µM
CP265 = tested on: CP265
Procedure, shortened: (§1)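 Parasite proliferation within erythrocytes, 72 h exposure. Endpoint: SYBR Green I fluorescence after overnight lysis at room temperature. Controls: 0.29 uM artemisinin, DMSO.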

CP266 = tested on: CP266
Procedure, shortened: as §1

CP268 = tested on: CP268
Procedure, shortened: as §1

CP269 = tested on: CP269
Procedure, shortened: as §1

CP286 = tested on: CP286
Procedure, shortened: as §1

CP291 = tested on: CP291
Procedure, shortened: as §1

CP297 = tested on: CP297
Procedure, shortened: as §1

CP305 = tested on: CP305
Procedure, shortened: as §1

CP315 = tested on: CP315
Procedure, shortened: as §1

CP325 = tested on: CP325
Procedure, shortened: as §1

CP329 = tested on: CP329
Procedure, shortened: as §1

CP335 = tested on: CP335
Procedure, shortened: as §1

DFO2036 = tested on: DFO2036
Procedure, shortened: as §1

DIV14 = tested on: DIV14
Procedure, shortened: as §1

DIV17 = tested on: DIV17
Procedure, shortened: as §1

DIV30 = tested on: DIV30
Procedure, shortened: as §1

Dd2 = tested on: Dd2
Procedure, shortened: as §1

ECU = tested on: ECU
Procedure, shortened: as §1

FAB9 = tested on: FAB9
Procedure, shortened: as §1

GB4 = tested on: GB4
Procedure, shortened: as §1

HB3 = tested on: HB3
Procedure, shortened: as §1

ICS = tested on: ICS
Procedure, shortened: as §1

JCK = tested on: JCK
Procedure, shortened: as §1

N140 = tested on: N140
Procedure, shortened: as §1

P93_24 = tested on: P93_24
Procedure, shortened: as §1

P94_40 = tested on: P94_40
Procedure, shortened: as §1

PAD = tested on: PAD
Procedure, shortened: as §1

PC15 = tested on: PC15
Procedure, shortened: as §1

PC49 = tested on: PC49
Procedure, shortened: as §1

SC27B = tested on: SC27B
Procedure, shortened: as §1

TAB109 = tested on: TAB109
Procedure, shortened: as §1

TAB113 = tested on: TAB113
Procedure, shortened: as §1

TAB165 = tested on: TAB165
Procedure, shortened: as §1

W2 = tested on: W2
Procedure, shortened: as §1

Measured: Potency

CC[C@H]1NC(=O)c2cc(S(N)(=O)=O)c(Cl)cc2N1
inactive: CP265 | CP266 | CP268 | CP269 | CP286 | CP291 | CP297 | CP305 | CP315 | CP325 | CP329 | CP335 | DFO2036 | DIV14 | DIV17 | DIV30 | Dd2 | ECU | FAB9 | GB4 | HB3 | ICS | JCK | N140 | P93_24 | P94_40 | PAD | PC15 | PC49 | SC27B | TAB109 | TAB113 | TAB165 | W2
